# Screening data deposited in PubChem BioAssay by several laboratories.
# Only some compounds are listed: those with a hit (about 5.2% of all), similar ones and a draw of the others.
# APOBEC3G inh: blocks human APOBEC3G single-stranded DNA deamination; Q9HC16; recombinant A3G, ssDNA deamination FAM/TAMRA fluorescence; inhibition, % at 20 µM; 330,000 tested, 0.28% active; AID 493012;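 active means inhibition of at least 40% at 20 µM, with no more than 30% in the related APOBEC3A deaminase screen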
# ALR H2O2 inh: blocks human ALR sulfhydryl oxidase activity. P55789. purified ALR, DTT oxidation, H2O2 HRP-luminol luminescence. inhibition, % (test concentration not listed). 290,000 tested, 3.8% active. AID 485317;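 active means mean replicate inhibition above about 79%, with every replicate also reaching it, limit read from the data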
# Target sequence (P55789 whole entry, looked up): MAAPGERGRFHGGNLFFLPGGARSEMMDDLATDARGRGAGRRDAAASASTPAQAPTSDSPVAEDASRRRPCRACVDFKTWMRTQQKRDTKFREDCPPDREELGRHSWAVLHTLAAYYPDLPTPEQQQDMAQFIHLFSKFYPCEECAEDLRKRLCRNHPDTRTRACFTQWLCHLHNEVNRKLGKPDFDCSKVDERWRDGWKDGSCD
# CendR NRP1 mod: alters CendR peptide binding to human NRP-1. FAM-RPARPAR peptide binding to NRP-1, fluorescence polarization. inhibition, % at 25 µM. 360,000 tested, 0.85% active. AID 602438;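 active means inhibition or corrected inhibition above about 18%, plus a signal ratio from 0.5 to 1.5, limit read from the data, passing the limit was not always enough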
# PfM18AAP inh: PfM18AAP enzyme inhibition; 290,000 tested, 1.2% active; AID 1822; recombinant PfM18AAP, H-Glu-NHMec fluorogenic cleavage; inhibition, % at 7.35 µM;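 active means inhibition above the campaign mean inhibition over all tested compounds plus 3 SD, cut at about 28% in these data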
# CR mimetic SO: caloric restriction mimetics inhibiting age-related superoxide in yeast; S. cerevisiae aged cells, superoxide DHE fluorescence; active compounds read low; superoxide response (% of plate mean), % at 10 µM; 330,000 tested, 0.18% active;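 active means superoxide response under a set limit, about three screen SD below normal, cut at about 65% in these data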;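 further: yeast aged for seven days with compound at 30 °C before DHE staining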
# APOBEC3A inh: blocks human APOBEC3A ssDNA deamination | recombinant A3A, FAM/TAMRA ssDNA deamination fluorescence | inhibition, % at 20 µM | 330,000 tested, 0.41% active | P31941 | AID 493011;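 active means at least 40% inhibition at 20 µM here, with at most 30% in a related deaminase screen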
# Target sequence (P31941 whole entry, looked up): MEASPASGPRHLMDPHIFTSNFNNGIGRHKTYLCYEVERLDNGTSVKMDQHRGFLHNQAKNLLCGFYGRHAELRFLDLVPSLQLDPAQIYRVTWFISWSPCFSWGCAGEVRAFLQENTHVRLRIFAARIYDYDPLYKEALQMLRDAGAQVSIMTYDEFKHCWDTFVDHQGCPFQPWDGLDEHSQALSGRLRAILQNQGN
# Hits are given with their value; . = inactive; / = not tested or not shown.
SMILES,APOBEC3G inh,ALR H2O2 inh,CendR NRP1 mod,PfM18AAP inh,CR mimetic SO,APOBEC3A inh
CCOC(=O)COc1ccc(Br)cc1/C=C/c1[nH]c(=O)[nH]c(=O)c1[N+](=O)[O-],.,97.5,.,.,.,.
COC(=O)c1cn(C(=O)c2cc(C)cc(C)c2)c2ccccc12,.,.,.,.,.,.
Cc1ccc(S(=O)(=O)NN2C(=O)/C(=C/c3cccnc3)SC2=S)cc1,.,96,.,.,.,.
CCCNC(=O)CSc1nc2[nH]ncc2c(=O)[nH]1,.,.,.,.,.,.
COC(=O)Nc1ccc(S(=O)(=O)Nc2ccc(O)cc2)cc1,.,89,.,.,.,.
CN(Cc1n[nH]c(=S)n1C)S(=O)(=O)c1ccccc1,.,85,.,.,.,.
COc1ccc(C(C(=O)NCC2CCCO2)N(Cc2cccs2)C(=O)c2snc(C(N)=O)c2N)cc1 (stereo not drawn),.,.,.,.,.,.
Cc1ccc(CSCC(=O)N(CCC(C)C)c2c(N)n(Cc3ccccc3)c(=O)[nH]c2=O)cc1,.,.,.,/,.,.
CN1CCN(C(=O)CNC(=O)c2cccs2)CC1,.,.,.,/,.,.
Nc1ccccc1OCCOCCOCCOc1ccccc1N,.,97,.,.,.,.
CC1(C)Cc2nc3oc4c(=S)nc[nH]c4c3cc2CO1,.,96,.,.,.,.
O=C1CS/C(=N\C(=O)N2c3ccccc3Sc3ccccc32)N1,.,99,.,.,.,.
Fc1ccc(-n2c(-c3ccc4c(c3)OCO4)n[nH]c2=S)cc1Cl,.,96,.,.,.,.
Cc1ccn2c(=O)cc(C)nc2c1,.,.,.,.,.,.
CN1CCC(CNC(=O)Nc2csc3ccccc23)CC1,.,.,.,.,.,.
O=C(Nc1ncnc2sc3c(c12)CCCCC3)c1ccco1,.,97,.,.,.,.
CC(=O)Nc1ccc(NC(=S)NC(=O)c2ccc([N+](=O)[O-])cc2)cc1,.,.,.,.,.,.
Cn1c(N)c(C(=O)COC(=O)CNC(=O)c2ccc(Cl)cc2Cl)c(=O)n(C)c1=O,.,/,.,/,.,.
CCS(=O)(=O)N1Cc2ccccc2CC1C(=O)N1CCN(c2ccccc2)CC1 (stereo not drawn),.,98,.,.,.,.
Cc1[nH]c2ccccc2c1N=Nc1ccc(F)cc1,.,98,.,.,.,.
Cc1ccc(S(=O)(=O)N2CCC(C(=O)Nc3ccccc3N3CCCC3)CC2)cc1,.,/,.,/,.,.
Cc1ccc(Cl)cc1NC(=S)NCCCSC1CCCCC1,.,.,.,.,.,.
COc1ccc(N/C=C/C(=O)C(C)(C)C)cc1,.,/,31,.,.,.
Cc1cc(C)nc(-n2nc(C)c3c(C(=O)O)cc(-c4cccc(Br)c4)nc32)n1,.,.,.,.,.,.
COc1ccc2nc(C)cc(Sc3nc4ccccc4s3)c2c1,.,99.0,.,.,.,.
SMILES,APOBEC3G inh,ALR H2O2 inh,CendR NRP1 mod,PfM18AAP inh,CR mimetic SO,APOBEC3A inh
COc1ccc(OC)c(NC(=O)C2CC(=O)N(c3ccc(Br)cc3)C2)c1 (stereo not drawn),.,.,26,.,.,.
O=C(c1ccc(OC2CCN(CCO)CC2)cc1)N1CCCC1,.,.,.,.,.,.
Cc1[nH]n(-c2ccccc2)c(=O)c1C=NCc1ccco1,.,.,/,.,.,.
Cc1cc(C)nc(SCc2nc3ncccn3c2Br)n1,.,.,.,.,.,.
Nc1cccc(-c2csc(-n3ncc(C(=O)O)c3C(F)(F)F)n2)c1,.,98.9,.,.,.,.
COC(=O)c1ccccc1S(=O)(=O)N1CCC(C(=O)OC(C)C(=O)Nc2ccccc2OC)CC1 (stereo not drawn),.,.,.,/,.,.
O=C(CCc1c[nH]c2ccccc12)NCc1ccncc1,.,.,.,.,.,.
Cc1csc(N/N=C/c2ccccc2F)n1,.,.,.,.,.,.
COc1ccc(Nc2cc(C)nc3ccc(OC)cc23)cc1,.,.,29.2,.,.,.
Cc1ccc(S(=O)(=O)NCC(=O)NCC2CCCCC2)cc1C,.,97,.,.,.,.
CC(=O)N1CCOc2ccc(S(=O)(=O)N3C(C)CCCC3C)cc21 (stereo not drawn),.,.,.,.,.,.
OCCNc1nc(Cl)nc(NCc2ccco2)n1,.,.,.,.,.,.
CCOC(=O)Cn1c(=NC(=O)c2ccc([N+](=O)[O-])s2)sc2ccccc21,.,.,56,.,.,.
C=CCn1c(SCCN2CCOCC2)nc2c1c(=O)[nH]c(=O)n2C,.,/,.,.,.,.
O=C(CCl)Nc1cccc(-c2cnc3ccccc3n2)c1,.,.,.,.,.,.
Oc1ccc(/C=N/Nc2ccc(C(F)(F)F)cn2)cc1,.,96.6,.,.,.,.
O=C(COc1cc(F)ccc1[N+](=O)[O-])Nc1cc(S(=O)(=O)N2CCCC2)ccc1Cl,.,/,.,/,/,.
OC(CN1CCCCC1)CN(c1ccccc1)c1ccccc1 (stereo not drawn),.,98,.,.,.,.
CC(C)c1ccc(/C=C2\SC(=O)N(CC(=O)NCCCn3ccnc3)C2=O)cc1,.,99,.,.,.,.
O=C(CC1C(=O)NCCN1Cc1cccc(Oc2ccccc2)c1)NCCn1cccn1 (stereo not drawn),.,/,.,.,.,.
O=C(CCN1CCCCCC1)Nc1ccc2c(c1)OCCO2,.,.,.,.,.,.
O=C(CNC(=O)C12CC3CC(CC(C3)C1)C2)N1CCCC(C(F)(F)F)C1 (stereo not drawn),/,/,.,/,/,/
O=C(O)CCc1ccc(-c2cccs2)n1Cc1ccco1,.,99.0,.,.,.,.
CC1CC(C)CN(C(=O)CCCn2c(=S)[nH]c3ccccc3c2=O)C1 (stereo not drawn),.,96,.,.,.,.
Cc1cc2cc(CNC(=O)Cc3ccc([N+](=O)[O-])cc3)ccc2n1C,.,/,29.8,.,.,.
Cc1cccc(N2CCN(C(=S)c3ccccc3)CC2)c1,.,.,.,.,.,.
COc1ccc(/C=N/Nc2nc(N3CCCC3)nc(N3CCCC3)n2)cc1O,.,99,.,.,.,.
COC(=O)C1(C)Nc2ccccc2C(=O)N1c1ccccc1OC (stereo not drawn),.,.,.,.,.,.
